# ClpP mod – qHTS Assay for Activators of ClpP | ATP-dependent Clp protease proteolytic subunit (Bacillus subtilis (strain 168)), P80244 | purified B. subtilis ClpP, FRET peptide cleavage, 20 min | Potency, µM (highest dose often 57.5 µM), without a hit: top-dose activity change, negative = active | actives 1.9% (n = 340,000) | AID 651965, 2013; active = well fitted falling curve with a large enough effect; inconclusive = small, poorly fitted or top-dose-only effect; inactive = no such curve, though single readings can be large or run the other way; note: potency is the fitted concentration of half-maximal effect; the source files actives as falling curves though it sought activators and does not explain the sign; nearly all actives have a fitted effect of over 65% in size
#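 Buffer: 100 mM Tris/HCl pH8, 100 mM KCl, 0.05% low protease BSA, 2.5% glycerol, 0.01% Tween-20. ClpP 10 microg/mL final; 20 min RT; delta FRET normalized to ADEP and DMSO controls.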
# D3 ag – agonists of human D3 dopamine receptor | max activation, % | D3R DiscoveRx beta-arrestin cells, luminescence, 90 min | P35462 | actives 0.58% (n = 410,000) | AID 652048; in the data active = max activation above about 30%; note: 0% is about no effect
#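 Agonist-mode cell screen: cells plated at 1500/well and incubated overnight at 37 °C, then exposed to library compounds for 90 min at 37 °C. Detection reagent was added for 30–60 min at room temperature, and luminescence was read.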
# GLP-1R inv ag – inverse agonists of human GLP-1 receptor | AID 624417 | actives 1.6% (n = 410,000) | HEK293 GLP-1R CRE-luciferase, luminescence, 24 h; GLP-1R form is constitutively active | Potency, µM (titrated, usually from 38.3 µM), without a hit: top-dose activity change, negative = inhibition, usual class: inhibitors; note: potency is the fitted concentration of half-maximal effect; % is set by controls: 0 for no effect and ±100 for the full control effect; nearly all actives have a fitted effect of over 55% in size
# Target sequence (P43220 whole entry, looked up): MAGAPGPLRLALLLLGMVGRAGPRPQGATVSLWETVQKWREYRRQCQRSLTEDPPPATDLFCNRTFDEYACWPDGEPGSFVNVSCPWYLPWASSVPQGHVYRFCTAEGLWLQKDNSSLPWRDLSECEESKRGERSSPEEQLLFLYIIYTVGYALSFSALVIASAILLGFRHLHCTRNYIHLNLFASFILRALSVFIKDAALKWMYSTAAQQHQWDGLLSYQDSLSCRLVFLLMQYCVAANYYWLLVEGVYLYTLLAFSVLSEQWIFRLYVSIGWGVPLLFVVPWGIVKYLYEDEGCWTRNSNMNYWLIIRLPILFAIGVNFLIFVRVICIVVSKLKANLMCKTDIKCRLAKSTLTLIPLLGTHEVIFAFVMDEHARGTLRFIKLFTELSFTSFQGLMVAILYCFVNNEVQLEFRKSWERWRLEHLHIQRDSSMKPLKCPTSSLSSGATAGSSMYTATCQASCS
#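 Inverse agonists were sought by their lowering of basal cAMP reporter luciferase output in HEK293 cells stably carrying constitutively active human GLP-1R, after 24 h compound treatment.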
# D3 antag – blocks the human D3 dopamine receptor. AID 652054. P35462. D3R cells, DiscoveRx beta-arrestin luminescence, antagonist mode; stronger effect = lower value. max response, negative = inhibition, %. actives 2.5% (n = 360,000); in the data active = max response below about -50%; inconclusive = no clear call, values can overlap the other calls; note: % is set by controls: 0 for no effect and ±100 for the full control effect
#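 Cells expressing the human receptor were seeded at 1500 cells/well, incubated overnight at 37 degrees C in 5% CO2, then exposed to library compounds with dopamine controls for 90 minutes at 37 degrees C before luminescent detection.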
# HEK293 tox – cytotoxic in the GLP-1 receptor inverse agonist counter-screen. HEK293 cAMP-luciferase reporter cells, luminescence, 24 h. Potency, µM (titrated, usually from 38.3 µM), inactives show at the top dose activity change, negative = inhibition, usual class: inhibitors. actives 0.13% (n = 410,000). AID 624418;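 note: loss of luciferase light is scored as toxicity; potency is the fitted concentration of half-maximal effect; % is set by controls: 0 for no effect and ±100 for the full control effect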
#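 1536-well qHTS counterscreen of the MLSMR; 200 cells/uL, 12 h pre-incubation, 23 nL cpd, 24 h at 37 deg C 5% CO2, luciferase detection reagent, 12 min RT, luminescence. Inhibition = undesired.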
# GLP-1R agonist – agonists of human GLP-1 receptor; Potency, µM (titrated, usually from 45.6 µM), for inactives: top-dose activation, most hits filed as activators; P43220; AID 624172; HEK293 GLP-1R CRE-luciferase, luminescence, 4-6 h; cells express a hypersensitive GLP-1R form; actives 0.007% (n = 380,000); note: potency is the fitted concentration of half-maximal effect; % of control where 0% means no effect
# * marks the source's active call; other numbers are inactive results; i = inactive; ? = inconclusive; / = no result given. Sampled rows, rich in hits. Any-hit rate of the full collection: about 5.7%. Unless noted, calls come from the whole dose curve; as a rule, active = well fitted curve in the direction sought with a large enough effect; inconclusive = small, poorly fitted or top-dose-only effect, or another doubt; inactive = no such curve, though single readings can be large; an effect the other way counts as inactive or inconclusive.
SMILES,ClpP mod,D3 ag,GLP-1R inv ag,D3 antag,HEK293 tox,GLP-1R agonist
CNC(=S)N1N=C(c2ccc(C)cc2)CC1c1cc(OC)ccc1OC (centres undefined),/,-6.1,10µM*,-12.1,?,13.8%
CC1CCN(CC(O)COc2ccc(F)cc2)CC1 (centres undefined),0.7%,-14.8,-0.7%,?,4.2%,-13.2%
COc1ccc(C(O)c2nc(/C=C/c3ccc(C(F)(F)F)cc3)cs2)cc1 (centres undefined),25.1µM*,-4.3,-22.7%,-15.0,4.2%,3.2%
Cc1[nH]n2c(=O)cc(-c3ccc(Cl)cc3)nc2c1-c1ccccc1,4.3%,-19.9,2.82µM*,/,98.4%,-15.9%
COc1cc(/C=C/c2ccnc3ccccc23)cc(OC)c1OC,-4.0%,/,/,/,/,/
Nc1ccc2c(c1)[nH]c(=O)c1ccccc12,20µM*,-12.9,98.4%,4.1,4.8%,1.6%
Cc1ccc(C)c(N(C)C(=O)c2cn(C)c(=O)c3ccccc23)c1,-8.6%,-16.6,6.31µM*,/,28.3%,/
Cc1ccc(C)c(S(=O)(=O)c2nnn3c2nc(NC(C)C)c2sccc23)c1,?,6.0,43.2%,/,27.8%,/
COc1cc(C(=O)COC(=O)c2ccc3c(c2)OCCO3)cc(OC)c1OC,1.9%,-2.5,-20.0%,?,-10.3%,18.8%
O=C(c1cc(S(=O)(=O)N2CCOCC2)ccc1F)N(CCc1ccccc1)Cc1ccccc1,/,96.3*,10µM*,-92.5*,-2.6%,6.3%
CC1(C(=O)Nc2cccc(C(F)(F)F)c2)Cc2c(-c3ccc4c(c3)OCO4)ccnc2O1 (centres undefined),4.8%,-15.4,?,-59.3*,-24.1%,10.6%
CCOC(=O)[C@]12CCCC=C1N(Cc1ccc(Cl)cc1Cl)C(=O)[C@H](CC(=O)NCc1cccc(C(F)(F)F)c1)C2,-1.5%,-6.7,?,-13.9,-18.6%,-3.0%
O=C(C1=C[C@H](c2ccccc2)C[C@H](OCc2ccc(CO)cc2)O1)N1CCN(Cc2ccccc2)CC1,0.2%,-35.5,?,-50.2*,-3.8%,10.1%
CCOC(=O)/C(=C/C1=CC(=C/N(C)C)/C(=O)O1)C(C)=O,/,30.5*,17.0%,-7.1,-12.8%,3.1%
Cc1cc(C)n(-c2cc(N3CCN(S(=O)(=O)c4ccc(C)c(C)c4)CC3)ccc2[N+](=O)[O-])n1,-7.5%,-0.1,5.7%,21.0,-4.9%,-9.0%
O=C(COc1ccc2ccccc2c1)NNC(=O)Cc1ccccc1,-6.2%,3.3,-23.3%,6.8,-17.4%,-10.5%
Cc1ccc2cccc(NC(=O)c3cccc4c(Br)cccc34)c2n1,-3.8%,-12.2,1.9%,/,2.1%,-3.2%
COCCN(CCOC)C(=O)c1cc2c(=O)n3ccccc3nc2n1C,4.2%,4.3,13.4%,/,178.8%,/
CC1CCN(C(=O)c2cnn(-c3cccc(Cl)c3)c2C2CCN(C(=O)OC(C)(C)C)CC2)CC1,-0.1%,-12.8,1.3%,/,2.0%,/
Cc1ccc(C(=O)NNc2cc(N3CCCC3)nc(N3CCCC3)n2)cc1,-2.5%,-9.2,?,-52.3*,-34.6%,-9.8%
Cc1c(N=NC2=C(O)CCCC2=O)c(=O)n(-c2ccccc2)n1C,/,-28.5,38.1%,-82.5*,-7.7%,0.9%
Cc1ccc(S(=O)(=O)Cc2ccc(C(=O)NCCc3ccc(Cl)cc3)o2)cc1,0.9%,-13.5,10µM*,/,-12.7%,-1.5%
O=C(CN1CCN(c2ccc(O)cc2)CC1)Nc1ccc2c(c1)OCCO2,-8.6%,30.2*,?,4.1,-11.3%,4.6%
O=C(COc1ccccc1)Nc1cc(C(F)(F)F)ccc1N1CCCC1,1.5%,-2.9,12.6µM*,8.5,15.6%,3.1%
